This excerpt belongs to a sample that is enriched for hits.
PD-1 reverse act: activators reversing PD-1 mediated T-cell inhibition. primary human CD4 T cells, PD-L1 beads, CellTiter-Glo 96 h. activation, % (concentration not given with the values). 29,000 tested, under 10 active; call rule not given here;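 also: 0% = median vehicle wells and 100% = positive control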
STK33 inh: human STK33 kinase inhibition. 0.44% of 27,000 active. ADP-Glo luminescence, MBP substrate. AID 2322. Q9BYT3. inhibition, % at 12.5 µM; in the data active = inhibition above about 20%
Target sequence (Q9BYT3 whole entry, looked up): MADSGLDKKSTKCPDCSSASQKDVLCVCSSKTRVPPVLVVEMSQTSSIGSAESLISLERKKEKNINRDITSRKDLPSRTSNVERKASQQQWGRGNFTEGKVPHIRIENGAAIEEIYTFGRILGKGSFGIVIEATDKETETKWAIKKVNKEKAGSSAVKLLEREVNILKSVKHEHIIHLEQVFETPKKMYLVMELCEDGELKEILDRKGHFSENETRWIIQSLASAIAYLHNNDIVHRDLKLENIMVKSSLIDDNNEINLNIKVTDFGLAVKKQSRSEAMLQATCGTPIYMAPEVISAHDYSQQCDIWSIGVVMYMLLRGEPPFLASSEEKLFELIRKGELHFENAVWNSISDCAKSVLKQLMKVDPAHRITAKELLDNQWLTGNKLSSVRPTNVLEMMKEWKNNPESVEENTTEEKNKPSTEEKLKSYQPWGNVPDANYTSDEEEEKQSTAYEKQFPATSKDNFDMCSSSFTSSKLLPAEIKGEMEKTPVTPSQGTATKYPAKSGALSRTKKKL
NOMO-1 viab: STK33 inhibitor candidate reducing NOMO-1 cell viability. NOMO-1 AML viability, CellTiter-Glo luminescence, 72 h. inhibition, % (no concentration beside the values). 7.5% of 37,000 active; in the data active = inhibition above about 80%
Active calls of the source: *; . = not tested or not shown.

SMILES	PD-1 reverse act	STK33 inh	NOMO-1 viab
COc1cc(NC(=O)COc2cc(C)c(C)cc2C)c(C(=O)O)cc1OC	3	-2	0
COC(=O)C[C@H]1C(C)(C)C2(Cl)O[C@@]34CC2C(=O)[C@]1(C)C3CC[C@]1(C)C4=CC(=O)O[C@H]1c1ccoc1 (some centres undefined)	.	1	101*
Cc1cc(C)c(NC(=S)NC(=O)c2ccccc2)c(C)c1	-2	.	63
Cc1cc(Cl)ccc1NC(=O)CN(c1cccc(Cl)c1)S(C)(=O)=O	-1	-3	9
CCC(=O)Nc1ccc(Cl)c(NC(=O)COc2cc(C)cc(C)c2)c1	-1	-2	1
C[C@@H]1CN([C@H](C)CO)C(=O)Cc2cc(NS(=O)(=O)c3ccc(F)cc3)ccc2O[C@H]1CN(C)Cc1ccc(Oc2ccccc2)cc1	-9	4	127*
CN(C)CCNc1cc(-c2cccnc2)nc2ccccc12	0	.	51
O=C(Cc1ccccc1)Oc1ccc(C2SCCS2)cc1	0	.	24
O=C(CSc1ncn[nH]1)Nc1nsc(-c2ccc(Cl)cc2)n1	1	1	-17
CCc1cc(C)cc(OCCn2cc(C=C3C(=O)NC(=O)NC3=O)c3ccccc32)c1	-23	2	122*
Cc1cccc(C)c1NC(=O)CC(C(=O)O)N(C)C (centres undefined)	0	-2	-12
Cc1nnc(SCC2=NN(c3nc4ccccc4s3)C(=O)C2)s1	.	-6	16
Cc1cc(C(=O)Nc2cccc3c2O[C@H](CN(C)Cc2ccc(C(=O)Nc4ccccc4N)cc2)[C@H](C)CN([C@H](C)CO)C3=O)n(C)n1	-2	.	127*
CO[C@@H]1C=C[C@@]23c4cc5c(cc4CN(CC2O)[C@H]3C1)OCO5 (some centres undefined)	-1	-8	113*
CCc1ccc[n+](OC(=O)N(CC)CC)c1	0	.	102*
Cc1ccc(S(=O)(=O)N(C)C[C@H]2Oc3c(NC(=O)Nc4ccc(F)cc4)cccc3C(=O)N([C@@H](C)CO)C[C@@H]2C)cc1	2	.	35
COC(=O)c1ccccc1NC(=O)CSC1=NC(c2ccccc2)CC(=O)N1 (centres undefined)	-2	-1	7
C[C@H]1CN([C@@H](C)CO)C(=O)c2cccc(NC(=O)Nc3ccccc3)c2O[C@@H]1CN(C)Cc1ccc(Oc2ccccc2)cc1	.	.	60
CC(Sc1nc(N)cc(=O)[nH]1)C(=O)Nc1ccc(Cl)cc1 (centres undefined)	.	4	6
Cc1ccc(C(=O)Nc2sc3c(c2C(=O)NCc2ccco2)CCCC3)cc1	.	-1	19
C[C@H]1CN([C@@H](C)CO)C(=O)c2cccc(NC(=O)NC3CCCCC3)c2O[C@H]1CN(C)Cc1ccc(C(=O)O)cc1	1	.	13
C[C@H](CO)N1C[C@H](C)[C@H](CN(C)Cc2ccc(C(=O)O)cc2)Oc2ccc(NC(=O)Nc3ccc(C(F)(F)F)cc3)cc2C1=O	1	-1	-15
Cc1noc(C)c1NC(=O)Nc1cccc2c1O[C@H](CN(C)Cc1ccc(-c3ccccc3)cc1)[C@@H](C)CN([C@H](C)CO)C2=O	-3	.	111*
CCOc1cc(/C=C2/SC(=N)N(c3nccs3)C2=O)ccc1OCCN1CCOCC1	-49	0	112*
COc1ccc(NC(=O)CN(c2cc(Cl)cc(Cl)c2)S(C)(=O)=O)cc1Cl	.	0	17
SMILES	PD-1 reverse act	STK33 inh	NOMO-1 viab
Cc1ccc2c(=O)c(C(=O)c3ccccc3)coc2c1	0	.	130*
Cc1ccc(NC(=O)CSc2nc(-c3ccccc3)c(-c3ccccc3)[nH]2)c(C)c1	.	3	2
CCCOc1ccc(Oc2nc(NCC)nc(OC)n2)nn1	.	3	1
COc1ccc([Si](C)(C)[C@@H]2[C@@H](CCn3cc(CCO)nn3)O[C@]3(C(=O)N(Cc4ccc(N5CCOC5=O)cc4)c4ccccc43)[C@H]2C)cc1	.	24*	.
C[C@@H]1CN([C@H](C)CO)C(=O)c2cccc(NC(=O)c3ccc(-c4nccs4)cc3)c2O[C@@H]1CN(C)Cc1ccc(Oc2ccccc2)cc1	-5	.	89*
CCOC(=O)c1nnn2c1nc(Sc1nc3ccccc3o1)c1ccccc12	-5	.	116*
CC(CC(N)=O)OC(=O)c1cc(Cl)cc(O)c1O (centres undefined)	1	-1	88*
O=S(=O)(N[C@@H]1CCN(Cc2ccc(OCCO)cc2)C1)c1ccc(Cl)c(Cl)c1	.	-1	.
C[C@@H]1CN([C@H](C)CO)C(=O)Cc2cc(NS(=O)(=O)c3ccc(F)cc3)ccc2O[C@H]1CN(C)Cc1ccc(-c2ccccc2)cc1	-3	-1	89*
C[C@H](CO)N1C[C@H](C)[C@@H](CN(C)C(=O)Nc2ccc(C(F)(F)F)cc2)Oc2c(NC(=O)c3nc4ccccc4s3)cccc2C1=O	-2	.	13
C[C@H]1CN([C@@H](C)CO)C(=O)c2cccc(NC(=O)CCCCCC(=O)Nc3ccccc3N)c2O[C@@H]1CN(C)S(=O)(=O)c1ccc(Cl)cc1	1	.	103*
C[C@@H]1CN([C@H](C)CO)C(=O)c2cccc(NC(=O)Nc3ccc(C(F)(F)F)cc3)c2O[C@@H]1CN(C)CC1CC1	1	.	20
C[C@@H]1CN([C@H](C)CO)C(=O)Cc2cc(NS(=O)(=O)c3ccc(F)cc3)ccc2O[C@@H]1CN(C)Cc1ccc(C(=O)Nc2ccccc2N)cc1	-2	.	91*
CCOC(=O)c1c(N)sc2c1CCC(Sc1ccccc1)C2=O (centres undefined)	0	2	26
CCOc1ccccc1NC(=O)C(C)Oc1ccc(OC)cc1 (centres undefined)	-3	-2	105*
C[C@@H]1CN([C@H](C)CO)C(=O)c2cc(NC(=O)Nc3ccc(C(F)(F)F)cc3)ccc2O[C@H]1CN(C)Cc1ccc(Oc2ccccc2)cc1	.	.	58
C=C1CC[C@@H]2[C@](C)(CO[C@@H]3O[C@H](CO)[C@@H](O)[C@H](O)[C@H]3O)CCC[C@@]2(C)[C@@H]1CCC1=CCOC1=O	-2	-3	16
C[C@@H]1CN([C@@H](C)CO)C(=O)c2cccc(NC(=O)C3CCCCC3)c2O[C@@H]1CN(C)Cc1ccc(-c2ccccc2)cc1	.	.	77
C[C@@H]1CN([C@@H](C)CO)C(=O)c2cc(NC(=O)Nc3ccccc3)ccc2O[C@@H]1CN(C)Cc1ccncc1	0	1	4
Cc1ccccc1NC(=O)COc1ccc(N2CC(C(N)=O)CC2=O)cc1 (centres undefined)	2	-5	-3
C[C@@H]1CN([C@@H](C)CO)C(=O)c2cccc(NC(=O)c3ccc(-c4nccs4)cc3)c2O[C@@H]1CN(C)Cc1ccc(C(F)(F)F)cc1	-6	.	88*
